Structures are written as SMILES. About 83,000 compounds went through this panel and 20% of them were active in at least one assay; those are over-represented in the sample as a whole.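 A percent growth of 40 corresponds to 60% growth inhibition; 0 means no net growth; -100 means all cells died. Active threshold: below 10.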 Active and inactive are the calls of the source.

The assay has as its system SR leukemia. Nature of the assay: NCI-60 one-dose screen, 48 h (100 = growth as untreated, 0 = no growth, -100 = all killed). To be noted: 10 µM unless noted.
As for `Cn1nc(C(F)(F)F)cc1-c1cc(Cl)c(OCc2ccc(Cl)cc2)c(-c2ccc(Cl)c(C(F)(F)F)c2)c1O`, the growth was 17.6% (inactive).

Consider `CC(=O)O[C@H]1[C@H](CC#CC#CC[C@@H]2C[C@]3(C)[C@H]4CC=C5[C@H]6[C@@H](C)[C@H](C)CC[C@]6(C(=O)NCCN(CCN)CCN)CC[C@@]5(C)[C@]4(C)CC[C@H]3C(C)(C)[C@H]2OC(C)=O)C[C@]2(C)[C@H]3CC=C4[C@H]5[C@@H](C)[C@H](C)CC[C@]5(C(=O)NCCN(CCN)CCN)CC[C@@]4(C)[C@]3(C)CC[C@H]2C1(C)C`, for which the growth is 53.9% (inactive).

Turning to `CC(=O)c1ccc(Nc2nc(Cl)nc(Oc3c(Cl)cccc3Cl)n2)cc1`, the growth is 82.3% (inactive).

On to `Oc1[nH]c2ccccc2c1/C=c1/ccc2c(c1)N=C(c1ccc(C(F)(F)F)cc1)N=2`, for which the growth is 12.1% (inactive).

Take `Brc1cccc(-n2ncc3c(Nc4ccc(-c5nnc(-c6ccccc6)o5)cc4)ncnc32)c1`: the growth is 119% (inactive).

On to `CCNC(=S)N(Cc1ccccc1)Cc1ccccc1`, for which the growth is 72% (inactive).

For `COc1cccc(CC(C)=C(c2ccc(OCCCN(C)C)cc2)c2ccc(OCCCN(C)C)cc2)c1`, the growth is -49.1% (active).

As to `N[C@@H](CO)C(=O)O`, the growth was 103% (inactive).

`O=C(c1ccc(C(F)(F)F)c(Cl)c1)N(Cc1ccc(Cl)cc1)c1ccc(-c2cc(C(F)(F)F)[nH]n2)c(O)c1`: the growth is 20% (inactive).

In the case of `c1ccc(C(Nc2ccccn2)(c2ccccc2)c2ccccc2)cc1`, the growth was 97% (inactive).

With `CC[C@H](Nc1nc(N)nc(N)c1Cl)c1nc2cccc(NCc3ccc(C(=O)NO)cc3)c2c(=O)n1-c1ccccc1`, the growth was -5.94% (active).

Source of the values: PubChem BioAssay (NCI).
